According to the supplement of paper PMC11001985:

The targets below were run with C#CCNC(=O)CCSSCCC(=O)NCCc1ccc(C=O)c(C=O)c1 (assay: lysine labeling ratio R10:1 (500 µM / 50 µM probe), SILAC-ABPP in living cells; higher = lower intrinsic lysine reactivity toward the probe, active = 2 or less). Conditions: HeLa; probe concentrations 500 vs 50 µM.
How it was run: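 R, given per lysine, is the filtered median high-probe/low-probe MS1 peptide ratio, with the median then taken across forward and reverse replicates. Cells were living SILAC light and heavy HeLa cells in PBS at room temperature, labelled with 50 µM or 500 µM of an alkyne-tagged, disulfide-linked lysine probe. The ceiling applied is 20.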

Chain of UniProt Q15149 (Q15149 whole entry): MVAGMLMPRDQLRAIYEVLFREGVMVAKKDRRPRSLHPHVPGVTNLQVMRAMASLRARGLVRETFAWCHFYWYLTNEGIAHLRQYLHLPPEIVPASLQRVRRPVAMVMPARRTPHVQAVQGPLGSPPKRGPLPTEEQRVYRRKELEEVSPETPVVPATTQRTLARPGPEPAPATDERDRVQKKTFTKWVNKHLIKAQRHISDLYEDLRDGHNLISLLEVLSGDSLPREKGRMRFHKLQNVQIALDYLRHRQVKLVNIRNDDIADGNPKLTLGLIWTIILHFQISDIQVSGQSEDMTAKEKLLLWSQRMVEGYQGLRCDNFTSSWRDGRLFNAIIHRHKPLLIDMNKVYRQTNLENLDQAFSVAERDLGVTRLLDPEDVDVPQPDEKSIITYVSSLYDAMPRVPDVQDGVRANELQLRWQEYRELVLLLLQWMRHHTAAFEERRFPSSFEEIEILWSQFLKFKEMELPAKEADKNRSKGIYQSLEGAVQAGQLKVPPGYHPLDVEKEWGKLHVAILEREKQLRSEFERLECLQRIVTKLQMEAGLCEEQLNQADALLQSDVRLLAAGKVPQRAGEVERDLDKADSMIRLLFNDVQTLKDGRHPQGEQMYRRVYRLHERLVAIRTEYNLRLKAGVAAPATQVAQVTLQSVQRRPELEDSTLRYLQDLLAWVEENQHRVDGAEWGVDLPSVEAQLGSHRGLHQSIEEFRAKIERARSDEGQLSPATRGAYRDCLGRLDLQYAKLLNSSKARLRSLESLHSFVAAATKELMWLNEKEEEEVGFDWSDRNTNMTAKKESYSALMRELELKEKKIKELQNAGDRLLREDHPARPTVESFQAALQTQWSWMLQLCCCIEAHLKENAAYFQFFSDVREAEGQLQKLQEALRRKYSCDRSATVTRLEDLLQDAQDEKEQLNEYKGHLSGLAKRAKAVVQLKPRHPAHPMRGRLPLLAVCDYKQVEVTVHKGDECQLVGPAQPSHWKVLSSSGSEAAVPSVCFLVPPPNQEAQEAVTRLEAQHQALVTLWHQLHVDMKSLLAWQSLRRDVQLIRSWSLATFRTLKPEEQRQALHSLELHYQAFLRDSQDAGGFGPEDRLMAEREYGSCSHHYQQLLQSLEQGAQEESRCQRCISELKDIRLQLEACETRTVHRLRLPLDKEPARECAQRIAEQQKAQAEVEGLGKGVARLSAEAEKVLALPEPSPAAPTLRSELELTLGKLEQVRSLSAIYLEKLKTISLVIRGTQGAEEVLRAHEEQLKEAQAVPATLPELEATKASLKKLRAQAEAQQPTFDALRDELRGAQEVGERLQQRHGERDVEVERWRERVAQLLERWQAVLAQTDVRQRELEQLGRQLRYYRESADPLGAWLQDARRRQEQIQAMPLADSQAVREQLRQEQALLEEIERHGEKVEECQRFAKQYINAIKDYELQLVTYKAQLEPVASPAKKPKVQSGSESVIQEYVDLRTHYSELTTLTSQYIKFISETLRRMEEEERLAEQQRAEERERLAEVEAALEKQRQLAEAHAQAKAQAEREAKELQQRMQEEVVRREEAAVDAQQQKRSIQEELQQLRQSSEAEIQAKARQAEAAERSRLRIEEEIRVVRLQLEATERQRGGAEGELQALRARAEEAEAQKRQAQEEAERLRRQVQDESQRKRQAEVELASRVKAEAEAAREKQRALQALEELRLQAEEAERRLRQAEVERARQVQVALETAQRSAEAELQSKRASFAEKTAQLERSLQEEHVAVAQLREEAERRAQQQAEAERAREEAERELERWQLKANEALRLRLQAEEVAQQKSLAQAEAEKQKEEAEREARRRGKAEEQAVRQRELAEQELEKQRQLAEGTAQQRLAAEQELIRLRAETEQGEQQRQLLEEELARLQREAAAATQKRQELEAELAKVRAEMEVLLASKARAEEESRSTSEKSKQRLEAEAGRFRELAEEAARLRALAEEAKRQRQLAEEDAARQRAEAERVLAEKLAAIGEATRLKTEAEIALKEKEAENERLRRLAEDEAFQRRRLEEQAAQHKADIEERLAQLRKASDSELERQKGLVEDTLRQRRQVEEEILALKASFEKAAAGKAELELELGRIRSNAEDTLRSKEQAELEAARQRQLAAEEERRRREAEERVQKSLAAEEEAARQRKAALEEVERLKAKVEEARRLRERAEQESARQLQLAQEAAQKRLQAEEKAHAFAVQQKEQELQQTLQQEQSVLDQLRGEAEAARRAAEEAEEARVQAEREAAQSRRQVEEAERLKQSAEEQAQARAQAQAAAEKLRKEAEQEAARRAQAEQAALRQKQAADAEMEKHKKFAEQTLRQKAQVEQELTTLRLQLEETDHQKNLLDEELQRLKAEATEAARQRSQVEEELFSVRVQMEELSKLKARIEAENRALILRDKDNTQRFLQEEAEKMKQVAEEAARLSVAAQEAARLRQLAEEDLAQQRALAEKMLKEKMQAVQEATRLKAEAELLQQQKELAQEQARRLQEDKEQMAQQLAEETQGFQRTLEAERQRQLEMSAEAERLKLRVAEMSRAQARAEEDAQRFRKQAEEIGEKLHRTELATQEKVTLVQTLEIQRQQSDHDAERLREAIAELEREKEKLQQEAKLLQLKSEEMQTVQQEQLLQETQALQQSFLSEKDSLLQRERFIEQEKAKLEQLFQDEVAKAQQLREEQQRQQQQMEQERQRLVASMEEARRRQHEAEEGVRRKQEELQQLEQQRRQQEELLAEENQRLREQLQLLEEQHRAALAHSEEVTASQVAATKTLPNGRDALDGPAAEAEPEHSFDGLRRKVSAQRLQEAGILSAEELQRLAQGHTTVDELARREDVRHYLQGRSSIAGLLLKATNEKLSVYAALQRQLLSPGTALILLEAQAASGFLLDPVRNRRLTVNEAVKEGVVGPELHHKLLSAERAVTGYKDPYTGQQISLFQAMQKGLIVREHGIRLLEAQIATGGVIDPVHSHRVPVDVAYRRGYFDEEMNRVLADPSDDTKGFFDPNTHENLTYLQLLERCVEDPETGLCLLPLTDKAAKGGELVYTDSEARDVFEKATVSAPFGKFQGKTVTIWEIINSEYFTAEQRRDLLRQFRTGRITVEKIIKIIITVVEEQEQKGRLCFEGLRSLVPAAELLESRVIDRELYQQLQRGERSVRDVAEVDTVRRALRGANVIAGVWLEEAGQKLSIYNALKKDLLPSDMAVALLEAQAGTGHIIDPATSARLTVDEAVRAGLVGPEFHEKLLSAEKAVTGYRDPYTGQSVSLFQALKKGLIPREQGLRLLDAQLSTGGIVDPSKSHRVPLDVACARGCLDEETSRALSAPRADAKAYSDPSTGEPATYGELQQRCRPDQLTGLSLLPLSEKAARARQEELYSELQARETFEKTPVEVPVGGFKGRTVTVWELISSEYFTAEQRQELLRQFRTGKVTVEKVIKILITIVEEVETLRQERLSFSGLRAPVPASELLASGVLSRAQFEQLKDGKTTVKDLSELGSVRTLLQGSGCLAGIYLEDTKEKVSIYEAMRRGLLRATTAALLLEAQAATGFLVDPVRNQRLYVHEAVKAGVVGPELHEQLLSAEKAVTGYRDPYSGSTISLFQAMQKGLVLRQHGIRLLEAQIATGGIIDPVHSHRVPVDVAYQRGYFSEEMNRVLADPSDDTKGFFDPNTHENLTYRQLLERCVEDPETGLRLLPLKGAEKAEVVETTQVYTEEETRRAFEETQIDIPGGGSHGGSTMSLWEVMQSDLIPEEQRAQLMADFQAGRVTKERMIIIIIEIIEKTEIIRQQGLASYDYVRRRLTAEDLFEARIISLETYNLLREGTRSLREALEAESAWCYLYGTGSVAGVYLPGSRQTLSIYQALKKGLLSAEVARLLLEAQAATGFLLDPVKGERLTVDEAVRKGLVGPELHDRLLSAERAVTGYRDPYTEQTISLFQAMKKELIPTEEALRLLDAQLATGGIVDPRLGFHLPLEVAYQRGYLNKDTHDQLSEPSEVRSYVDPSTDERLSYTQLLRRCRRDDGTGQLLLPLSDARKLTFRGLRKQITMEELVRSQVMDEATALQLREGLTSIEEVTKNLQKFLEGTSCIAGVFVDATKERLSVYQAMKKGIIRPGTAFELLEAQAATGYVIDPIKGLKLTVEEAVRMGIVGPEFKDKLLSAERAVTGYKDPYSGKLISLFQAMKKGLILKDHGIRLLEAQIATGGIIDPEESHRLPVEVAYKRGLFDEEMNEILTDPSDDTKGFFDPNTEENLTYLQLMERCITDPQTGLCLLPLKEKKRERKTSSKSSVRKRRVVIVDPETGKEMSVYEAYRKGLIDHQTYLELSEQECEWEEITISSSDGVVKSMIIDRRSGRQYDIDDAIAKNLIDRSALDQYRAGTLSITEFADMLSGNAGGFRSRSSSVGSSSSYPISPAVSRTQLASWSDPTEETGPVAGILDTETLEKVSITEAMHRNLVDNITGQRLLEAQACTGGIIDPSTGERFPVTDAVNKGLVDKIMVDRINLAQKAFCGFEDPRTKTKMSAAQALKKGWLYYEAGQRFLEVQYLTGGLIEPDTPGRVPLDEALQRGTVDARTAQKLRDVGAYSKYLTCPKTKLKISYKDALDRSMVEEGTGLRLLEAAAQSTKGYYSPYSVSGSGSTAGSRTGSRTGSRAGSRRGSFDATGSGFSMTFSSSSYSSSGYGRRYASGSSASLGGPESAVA
Chain of UniProt P22234 (P22234 whole entry): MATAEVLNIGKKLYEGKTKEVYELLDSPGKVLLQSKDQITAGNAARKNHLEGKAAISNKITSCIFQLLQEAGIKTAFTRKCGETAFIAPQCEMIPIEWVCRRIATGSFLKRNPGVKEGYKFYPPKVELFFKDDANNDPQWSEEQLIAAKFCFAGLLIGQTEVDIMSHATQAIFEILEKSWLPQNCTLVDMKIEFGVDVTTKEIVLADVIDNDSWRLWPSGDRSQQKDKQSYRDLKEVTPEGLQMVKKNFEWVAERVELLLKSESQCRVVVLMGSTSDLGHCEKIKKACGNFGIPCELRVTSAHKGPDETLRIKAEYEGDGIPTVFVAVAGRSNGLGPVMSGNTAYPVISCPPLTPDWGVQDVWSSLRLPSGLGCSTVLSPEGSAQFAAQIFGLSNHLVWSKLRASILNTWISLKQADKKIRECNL

Lysine labeling ratio R10:1, inactive:
CCT3 (lysine site: K381) (UniProt P49368) 2.81
TAGLN2 (lysine site: K171) (UniProt P37802) 8.2
SPTBN1 (lysine site: K1021) (UniProt Q01082) 6.62
UniProt Q15149 (lysine site: K3384) 4.26
CANX (lysine site: K118) (UniProt P27824) 2.15
HSPA5 (lysine site: K523) (UniProt P11021) 3.39
UniProt P46781 (lysine site: K139) 3
UniProt Q8WXI7 (lysine site: K13985) 7.69
SERBP1 (lysine site: K68) (UniProt Q8NC51) 5.36
UniProt Q15149 (lysine site: K2025) 4.19
UniProt Q15149 (lysine site: K1908) 3.91
CD63 (lysine site: K194) (UniProt P08962) 2.39
HSPD1 (lysine site: K130) (UniProt P10809) 4.23
PDCD6IP (lysine site: K313) (UniProt Q8WUM4) 2.29
ATP1B1 (lysine site: K288) (UniProt P05026) 13.2

Lysine labeling ratio R10:1, active:
PAICS (lysine site: K247) (UniProt P22234) 1.41
PAICS (lysine site: K261) (UniProt P22234) 0.93
FAT4 (lysine site: K1251) (UniProt Q6V0I7) 1.62
RUVBL1 (lysine site: K182) (UniProt Q9Y265) 0.748
MYH9 (lysine site: K1387) (UniProt P35579) 1.88
LAMC1 (lysine site: K1329) (UniProt P11047) 1.2
UniProt Q15149 (lysine site: K792) 1.45
UniProt Q15149 (lysine site: K4348) 1.12
